Pf growth 96h = inhibits malaria parasite growth, 96 h. P. falciparum luciferase reporter growth, 96 h. Potency, µM (highest dose often 28.7 µM), without a hit: top-dose activity change, negative = inhibition, most hits filed as inhibitors. hit rate 6.9% among 320,000. AID 504834
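Cell-based qHTS: luciferase-tagged P. falciparum in erythrocytes (2% hematocrit, 0.05% parasitemia final) incubated with compounds for 96 hours, 37 C, 5% CO2; luciferase detection reagent then added and luminescence measured.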
AMA1-RON2 inh = disrupts binding of P. falciparum AMA1 to RON2; Potency, µM (titrated, usually from 58.2 µM), without a hit: at the highest dose activity change, negative = inhibition, hits mostly inhibitors; AlphaScreen AMA1-biotinylated RON2 peptide binding; AID 720542; hit rate 0.2% among 360,000;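 further: 0% = vehicle wells and -100% = peptide control; nearly all actives have a fitted effect of over 45% in size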
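AMA1 (3D7) with his tag at 25 nM final met compounds first, then biotinylated RON2 peptide at 25 nM; detection used donor plus acceptor beads, 10 µg/mL apiece, read by AlphaScreen after 30 min at room temperature.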
Pf growth 48h = P. falciparum growth inhibition at 48 hours (one generation); hit rate 5.9% among 310,000; Potency, µM (top dose mostly 28.7 µM), without a hit: at the highest dose activity change, negative = inhibition, actives largely listed as inhibitors; P. falciparum luciferase growth in erythrocytes, 48 h; AID 504832
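Firefly luciferase activity from engineered P. falciparum reports growth; inhibitors lower the luminescent signal. Cultures contained 2% hematocrit erythrocytes at 0.1% final parasitemia.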
HCV inhibitor = inhibitors of hepatitis C virus infection | Huh7.5.1 HCVcc-Cre infection, luciferase reporter, 44 h | Potency, µM (doses to about 41.8 µM), for the others: top-dose activity change, negative = inhibition, hits mostly inhibitors | hit rate 3.4% among 340,000
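Whole-lifecycle infectious HCVcc-Cre system; cells 1,000/well, compound then virus (~0.5 moi) added 4 h after plating, 44 h culture. Luciferase read 15 sec following 15 min substrate incubation, room temp.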
Numbers without * were called inactive; ? = inconclusive; . = no result shown; [ ] = another dose, or the depositor's remark. The list is not random: actives were taken first. Their share in the collection is about 11%. The call rests on the fitted dose curve; in most records, active means well fitted curve in the direction sought with a large enough effect; inconclusive means small, poorly fitted or top-dose-only effect, or another doubt; inactive means no such curve, though single readings can be large; an effect the other way counts as inactive or inconclusive. Unless noted, on the % scale 0 is the no-effect control and ±100 the full control effect; potency means the concentration at half of the fitted maximal effect.

SMILES | Pf growth 96h | AMA1-RON2 inh | Pf growth 48h | HCV inhibitor
O=C(CSc1nc(-c2ccc(F)cc2)nc2c1Cc1ccccc1O2)Nc1cccc(C(=O)O)c1 | ? | -8.5% | 467.0% | 16.5%
Cc1sc2nc(CN3CCOCC3)nc(N3CCN(S(=O)(=O)c4ccccc4)CC3)c2c1C | ? | -12.2% | 9.28µM* | -1.3%
CN(C)CCNc1ncnc2c1ncn2[C@H]1CN(Cc2ccc(-c3ccccc3)cc2)C[C@@H](CO)O1 | . | -2.1% | . | .
CC(=O)Oc1ccccc1Cn1c(C)c(C(=O)NCCC#N)sc1=O | . | -0.6% | . | .
CC(=O)N[C@H](CC(C)C)C(=O)O | -14.8% | . | -11.7% | .
O=C(O)[C@H]1C(=CCO)O[C@H]2CC(=O)N12 | 14.6% | . | 2.8% | .
COc1ccc(S(=O)(=O)N2c3ccccc3OCC2c2ccccc2)cc1 (stereo not given) | ? | 5.5% | 13.1µM* | ?
Cc1cc(C)cc(-n2nnc(C(=O)NCc3ccccc3)c2N)c1 | ? | 41.9% | 13.1µM* | 10.7%
CCOC(=O)c1c(NC(=O)CSc2nc3cc(Cl)ccc3c(=O)n2Cc2ccco2)sc(C(=O)N(C)C)c1C | 4.15µM* | 62.3% | 5.86µM* | ?
Cc1ccc(N(Cc2ccc(C(=O)NCCSc3ccccn3)cc2)S(C)(=O)=O)cc1C | 0.738µM* | -5.6% | ? | 1.6%
Cc1ccc(S(=O)(=O)N2CCCCC2)cc1NC(=O)c1cc2ccccc2o1 | ? | 11.4% | ? | 22.4µM*
COc1ccc([C@H]2CC(=O)C=C(c3cccc(Cl)c3O)C2)cc1OC | 9.28µM* | -11.5% | ? | -24.1%
CCNc1nc(SCC(=O)Nc2ccc(Cl)c(Cl)c2)nc(N2CCOCC2)n1 | -0.6% | -5.4% | ? | ?
C/C(=N\NC(=S)NCc1ccccc1)c1cccs1 | ? | -15.5% | -22.8% | ?
CCCS(=O)(=O)N1CCN(Cc2ccc(OCc3ccccc3)c(OC)c2)CC1 | . | -15.7% | . | 10µM*
COc1cc(C)nc(-c2csc(C)n2)n1 | ? | 3.7% | ? | 4.1%
Cc1ccc(CNC(=O)c2ccc(Cl)c(S(N)(=O)=O)c2)n1C | -24.3% | -6.1% | -16.8% | 6.4%
Cn1c(=O)c(C(=O)COC(=O)c2cc(C(F)(F)F)nc3ccccc23)c(N)n(Cc2ccccc2)c1=O | ? | . | 11.7µM* | -10.1%[8.37 µM]
O=C(O)c1ccc(-n2c(O)c(C=C3N=c4ccccc4=N3)sc2=S)cc1 | 112.0% | 62.4% | 30.4% | 16.5%
C/C(=N/Nc1ccnc2cc(Cl)ccc12)c1ccc(N)cc1 | 0.465µM* | ? | 0.828µM* | ?
CCOc1ccc(CCNC(=O)CCc2nnc3ccc(N4CCOCC4)nn23)cc1 | 14.1% | -17.7% | -7.1% | 7.0%
Nc1nnc(SCCCC(=O)c2ccc(F)cc2)s1 | 6.0% | 15.6% | 30.7% | -5.3%
Cc1sc2nc(CN3CCCC3)nc(N3CCN(C(=O)c4ccco4)CC3)c2c1C | 3.7µM* | -3.8% | ? | ?
Cc1nc2sc3c(NCc4ccco4)ncnc3c2c2c1COC(C)(C)C2 | 11.7µM* | -10.0% | 6.57µM* | ?
CCOC(=O)C1CCN(C(=O)c2ccc3nc(-c4ccc(OC)cc4)c(-c4ccc(OC)cc4)nc3c2)CC1 | 8.2% | 15.3% | 8.28µM* | 25.1µM*
SMILES | Pf growth 96h | AMA1-RON2 inh | Pf growth 48h | HCV inhibitor
O=C(NC(=S)N1CCCCCC1)c1ccc(Cl)cc1Cl | 9.28µM* | 81.9% | ? | -2.7%
COc1ccc(CN(C)C(=O)[C@H](Cc2ccccc2)NC(=O)c2ccco2)c(OC)c1 | ? | -12.8% | ? | 2.3%
Oc1cccc(Nc2nc(N3CCOCC3)nc(N3CCOCC3)n2)c1 | ? | -0.4% | 11.7µM* | ?
CC(=O)Oc1ccc(Cl)cc1/C=C/c1cc(OC(C)=O)c2ccccc2n1 | ? | . | 1.65µM* | -9.4%
COc1ccc(-c2nc(NC(=O)Cn3ccc(C(F)(F)F)n3)sc2C)cc1 | 13.1µM* | -4.8% | . | ?
Cc1cc(-c2nnc3n2N=C(c2ccc(-c4ccccc4)cc2)CS3)n[nH]1 | ? | -6.6% | 10.4µM* | -12.2%
CCC1CCCCN1CCCNC(=O)c1cc2c(=O)oc3ccc(C)cc3c2s1 (stereo not given) | 99.0% | 3.6% | ? | 12.6µM*
COCC(C)n1c(-c2ccc3c(c2)NC(=O)CO3)csc1=Nc1ccc(OC(F)F)cc1 (stereo not given) | ? | ? | . | 10µM*
Cn1c(=NC(=O)c2ccco2)sc2ccccc21 | 115.9% | -4.0% | 63.5% | ?
Cc1cc(N2CCOCC2)nc2ccc(NC(=O)CCC(=O)N3CCN(c4cccc(C(F)(F)F)c4)CC3)cc12 | 0.2% | 5.5% | 4.65µM* | 11.2µM*
CCOc1cc(N2CCOCC2)c(OCC)cc1NC(=O)c1ccc2ccccc2n1 | ? | -19.2% | 13.1µM* | ?
Cc1ccc(Cl)c2sc(N3CCN(C(=O)c4ccco4)CC3)nc12 | ? | -13.6% | ? | ?
COC(=O)[C@H](Cc1ccc(O)cc1)NC(=O)Cn1cnc2c(SC)nc(N)nc21 | . | 14.2% | . | 46.2%
CCCN1CCN(C(=O)c2oc3ccccc3c2NC(=O)COc2ccc(OC)cc2)CC1 | ? | -9.5% | ? | ?
O=C(CCC(=O)N1CCN(Cc2ccc(F)cc2)CC1)Nc1nnc(C(F)(F)F)s1 | 37.3% | 4.9% | -3.2% | 12.9%
CCCCOC(=O)C[N+](C)(C)CCOC1CC2CCC1(C)C2(C)C (stereo not given) | ? | -5.3% | 1.47µM* | -8.7%
COC(=O)c1cc(NC(=O)c2ccc3c(c2)NC(=O)c2ccccc2S3)cc(C(=O)OC)c1 | -24.1% | . | 1.2% | .
Cn1c(CN2CCCCC2)c(C#N)c2ccccc21 | 120.1% | 8.4% | -21.1% | ?
COc1ccc(-n2c(=O)c3ccccc3n(Cc3cccc(C)c3)c2=O)cc1OC | -23.9% | -7.4% | -2.6% | 7.8%
CCCCCCC(C)(C)c1ccc([C@@H]2C[C@H](O)CC[C@H]2CCCO)c(O)c1 | 5.22µM* | 4.7% | 4.65µM* | ?
CCOC(=O)CSc1nc2ccccc2c(=O)n1CC1COc2ccccc2O1 (stereo not given) | -6.1% | -2.5% | 1.6% | 2.51µM*
O=C(Nc1nc2ccccc2s1)c1ccc(N2CCCCC2)c([N+](=O)[O-])c1 | ? | -23.2% | 48.3% | ?
COc1cccc(CN2CCNC(=O)C2CC(=O)N(C)CCC2CCOCC2)c1OC (stereo not given) | -12.2% | -4.5% | -11.6% | .
CCOc1ccc(CCNC(=O)CCc2nnc3ccc(N4CCCCC4)nn23)cc1OCC | 5.22µM* | -3.6% | ? | -3.5%
O=C(NCCc1c[nH]c2ccccc12)c1cc2sccc2n1Cc1ccccc1 | 0.1% | -19.1% | . | 5.01µM*
CCOC(=O)N1CCN(c2ccnc3cc(Cl)ccc23)CC1 | 2.33µM* | -2.7% | 2.62µM* | -4.6%
CCc1nc(N2CCN(C(C)=O)CC2)c(C#N)c2c1COC(C)(C)C2 | ? | -6.3% | -21.4% | -3.2%
Cc1ccc(OCC(O)Cn2c(=N)n(Cc3ccccc3)c3ccccc32)cc1 (stereo not given) | 3.7µM* | -13.0% | . | ?
CCOC(=O)C1(CCCc2ccccc2)CCN(C(=O)c2cc(C)nn2CC)CC1 | ? | -5.4% | ? | ?
CCC(=O)OCC(=O)[C@@]1(OC(=O)CC)[C@H](C)C[C@@H]2[C@@H]3[C@H]([C@@H](O)C[C@@]21C)[C@]1(C)C=CC(=O)C=C1C[C@@H]3Cl | 4.05µM* | . | 2.56µM* | .

Screening results from PubChem.
